# TRAIL sens C8 = viability loss with TRAIL in NB7+C8 cells, primary screen, TRAIL sensitizer project, cell-based, ATPlite luminescence. AID 624354, 2012. inhibition (viability loss, TRAIL sensitization), % at 10 µM. 1% of 360,000 active;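 active means compounds causing at least 50% loss of cell viability in the single-dose screen, relative to plate controls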
# PPC-1+TRAIL kill = compounds killing PPC-1 cancer cells with TRAIL present, primary screen, TRAIL potentiator project, ATPLite luminescence, uHTS; PPC-1 cells + TRAIL, ATPLite viability luminescence; cell killing (% activity), % at 4 µM or 5 µM; 0.41% of 220,000 active; AID 1443, 2008;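 active means cell killing above 50% in the first pass at 4 µM, then a duplicate retest at 5 µM averaging 50% or more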;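 further: plate controls were cells with TRAIL plus DMSO for no effect and medium-only wells lacking cells for full effect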
# STAT3 inh = IL-6 driven STAT3 reporter inhibitors, primary screen, U3A cells, luciferase, luminescence, MLSCN library | inhibition, % at 5.5 µM | IL-6 STAT3-luciferase reporter; host cell line lacks STAT1 | 0.89% of 190,000 active;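 active means inhibition above the mean inhibition across all screened compounds plus 3 SD, cut at about 44% in these data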;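 further: 0% = DMSO only wells and 100% = 100 µM nifuroxazide control wells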
# STAT1 inh = STAT1 signaling inhibitors, primary screen, cell-based, HTS, luciferase reporter; NIH 3T3 STAT1-luciferase reporter, IFN-gamma, luminescence; inhibition, % at 5.5 µM; 0.35% of 200,000 active;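 active means inhibition above a set limit, the mean inhibition across all tested compounds plus 3 SD, cut at about 34% in these data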;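 further: 0% = IFN-gamma with DMSO and 100% = IFN-gamma with 300 µM nifuroxazide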
# HSF1 inh = HSF1 inhibitors in luciferase reporter cells, primary screen, cell-based, NIH3T3, luminescence | 0.77% of 300,000 active | activity change, negative = inhibition, % at 7.5 µM (by protocol) | AID 2098, 2009 | NIH3T3-HGL HSE-luciferase, MG132-induced, luminescence 8 h; hits give low values;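 active means more than half of replicate wells show activity change below -50%, luminescence cut by over half; inconclusive means some wells, but at most half, below -50%; inactive means no replicate well below -50%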;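 further: luciferase reports HSF-1 transcriptional activity via heat shock element; 0% = median of DMSO wells and -100% = zero luminescence signal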
# HSP90 refold inh = HSP90 inhibitors, primary screen, cell lysate, luminescence | Heat shock protein HSP 90 (rabbit reticulocyte lysate; luciferase refolding) | Rabbit reticulocyte lysate, luciferase refolding luminescence, 3 h | inhibition, % at 5.6 µM | 0.91% of 290,000 active;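 active means inhibition above the screen-wide mean plus 3 SD, computed separately per campaign, cut at about 16% in these data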;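 further: 0% = DMSO wells and 100% = 60 µM geldanamycin wells; inhibitors lower the luminescence because luciferase stays unfolded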
# HSP90 inh confirm = HSP90 inhibitors, confirmation, cell lysate, luminescence. 64% of 2,300 active. inhibition, % at 5.9 µM. shares compounds with HSP90 refold inh. rabbit reticulocyte lysate, luciferase refolding luminescence, 3 h; in the data active means inhibition above about 18%;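 further: 0% = vehicle wells and 100% = reference inhibitor wells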
# FLuc counter = firefly luciferase inhibitors, HSP90 counter-screen, confirmation, artefact control for HSP90 inhibitor project, biochemical, luminescence, triplicate; shares compounds with HSP90 refold inh; purified native firefly luciferase; inhibition, % at 5.9 µM; 48% of 2,300 active;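 active means inhibition above the mean inhibition of all tested sample wells plus 3 SD, cut at about 10% in these data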;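 further: 0% = DMSO with luciferase and 100% = wells lacking luciferase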
# Target sequence (P08659 whole entry, looked up): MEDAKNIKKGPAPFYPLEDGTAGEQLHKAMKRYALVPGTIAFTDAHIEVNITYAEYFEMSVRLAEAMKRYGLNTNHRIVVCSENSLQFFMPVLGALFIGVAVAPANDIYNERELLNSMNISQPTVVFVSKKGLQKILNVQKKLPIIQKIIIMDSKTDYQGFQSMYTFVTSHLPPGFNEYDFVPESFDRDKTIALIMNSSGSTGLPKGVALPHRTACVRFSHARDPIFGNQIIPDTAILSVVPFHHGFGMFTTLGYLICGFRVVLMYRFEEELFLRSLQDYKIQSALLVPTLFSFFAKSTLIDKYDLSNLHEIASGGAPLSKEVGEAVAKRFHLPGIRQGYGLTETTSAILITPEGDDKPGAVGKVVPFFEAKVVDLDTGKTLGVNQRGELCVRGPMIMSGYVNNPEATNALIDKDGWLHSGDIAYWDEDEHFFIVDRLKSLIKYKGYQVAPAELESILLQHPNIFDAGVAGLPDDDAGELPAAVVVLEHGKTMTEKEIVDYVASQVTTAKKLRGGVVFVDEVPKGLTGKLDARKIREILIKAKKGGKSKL
# Numbers without * were called inactive; ? = inconclusive; · = no result shown. In the library only some 2.4% were active in any assay of this set; here they are far more common.
SMILES,TRAIL sens C8,PPC-1+TRAIL kill,STAT3 inh,STAT1 inh,HSF1 inh,HSP90 refold inh,HSP90 inh confirm,FLuc counter
CCOC(=O)C1=C[C@@H](CC)N(S(=O)(=O)c2ccc(C)cc2)[C@H]1c1cccs1,-10,·,·,·,·,·,·,·
CCCCCC[n+]1ccccc1/C=C/c1ccc(N(C)C)cc1,46,·,·,·,·,·,·,·
O=C(CCN1C(=O)c2ccccc2C1=O)NCc1ccccc1,2,·,·,·,-7,41*,0,-7
N/C(=N\OC(=O)/C=C/c1ccccc1)c1ccccn1,10,12,32,-12,4,19*,15,73*
N/C(=N\OC(=O)c1cc(Br)ccc1Cl)c1cccnc1,3,13,-40,-20,9,-4,·,·
COc1cccc(C(=O)O/N=C(\N)c2ccccn2)c1,79*,·,·,·,-87*,67*,85*,91*
OC[C@@H]1CN(Cc2cccs2)C[C@H](n2cnc3c(N4CCCC4)ncnc32)O1,-4,·,·,·,·,·,·,·
Cn1c(N)c(C(=O)N2CCN(c3ccccc3)CC2)c(=O)n(C)c1=O,1,·,·,·,·,·,·,·
Cc1ccc(NC(=O)c2ccc3c(c2)OCCO3)cc1C,76*,·,·,·,-21,42*,68*,61*
Cc1nnc(N/N=C/c2cc(C)n(-c3ccc(F)cc3)c2C)n1N,2,14,-10,-22,-96*,19*,-6,-7
COC(=O)c1ccc(COc2ccc(C(C)(C)C)cc2)o1,4,·,·,·,13,29*,35*,-20
CCCc1ccc(OCc2ccc(C(=O)NN)o2)c(OC)c1,6,·,·,·,22,2,·,·
Cc1nc(N)sc1-c1csc(Nc2ccc(S(N)(=O)=O)cc2)n1,0,·,·,·,-11,60*,-6,-9
COc1ccc(/C=N/Nc2nc(C(=O)O)cs2)cc1,-3,·,·,·,2,66*,90*,74*
CC(=O)Nc1cc2nn(-c3ccccc3)nc2cc1C,46,·,·,·,18,21*,32*,21*
O=C(Nc1ccc2c(c1)OCCO2)c1ccc(Cl)cc1,59*,·,·,·,9,19*,25*,15*
Cc1nc(NC(=O)c2ccco2)sc1C(=O)O,6,·,·,·,-2,54*,64*,-13
CN1CCC(N2CCN(C3CN(Cc4ccc(F)cc4)S(=O)(=O)C3)CC2)CC1 (stereo not given),1,·,·,·,·,·,·,·
Cn1c2ccccc2c(=O)c2ccc(C#Cc3ccc(N)cc3)cc21,32,·,·,·,-8,24*,31*,0
COc1cc(F)ccc1-c1csc(C(NC(C)=O)c2ccc(F)c(F)c2)n1 (stereo not given),14,·,·,·,·,·,·,·
Cc1ccc(-c2noc(CCC(=O)NCc3ccco3)n2)cc1,-10,-18,10,-3,-3,24*,-2,-14
c1ccc(OCc2nc3ccccc3s2)cc1,10,12,-6,-45,28,17*,25*,8
Cc1cc2nc(-c3cccnc3SCC(=O)NC(C)C)[nH]c2cc1C,34,38,-11,-31,-5,34*,-3,-23
COc1ccc(C(=O)NC2CCN(C(=S)Nc3cccc(C)c3)CC2)cc1,-3,23,25,6,-7,21*,5,-1
CC1CCCC(=NNc2ccc3ccccc3n2)C1 (stereo not given),-12,·,·,·,·,·,·,·
SMILES,TRAIL sens C8,PPC-1+TRAIL kill,STAT3 inh,STAT1 inh,HSF1 inh,HSP90 refold inh,HSP90 inh confirm,FLuc counter
COc1ccc(-c2cc(C(=O)N3CCN(Cc4ccccc4)CC3)no2)cc1OC,-20,-6,-5,-9,1,52*,-1,-13
COC(=O)CCCn1cc(CN2CC(N3CCN(Cc4cccc(C)c4)CC3)CS2(=O)=O)nn1 (stereo not given),-17,·,·,·,·,·,·,·
CCCCCCCCc1nnc(NC(=O)c2ccco2)s1,-5,15,-11,-3,1,25*,-3,-6
Cc1ccc(-c2onc3ccc(C(=O)/C=C/N(C)C)cc23)cc1,0,·,·,·,-14,61*,-9,-21
Cc1cccc(NCc2cc(Cl)cc(Cl)c2O)n1,-1,37,-1,-1,0,18*,-2,-4
CN(Cc1ccccc1)C(=O)c1cnc(Cc2c[nH]c3ccccc23)c(I)c1,16,·,·,·,·,·,·,·
COc1ccc(-c2noc(C3CCCN(C(=O)Nc4ccccc4)C3)n2)cc1 (stereo not given),0,·,10,-23,2,19*,3,-6
Cc1ccc(OCc2ccc(C(=O)O)o2)c([N+](=O)[O-])c1,6,16,2,6,0,20*,44*,-4
CC(C)(C)OC(=O)C(Oc1ccccc1[N+](=O)[O-])C(=O)OC(C)(C)C,-10,·,·,·,·,·,·,·
COc1ccc(C(=O)NCCN2CCOCC2)c(OC)c1,8,10,5,1,-4,0,·,·
c1coc(CNc2nc(-c3cccs3)cs2)c1,-8,12,6,-31,6,18*,7,-26
O=C(CCc1ccccc1)NC(=S)Nc1cccc(C(=O)O)c1,2,·,·,·,9,33*,41*,23*
Cc1ccc(C2C(=O)c3ccccc3C2=O)cc1,-5,·,·,·,-5,-3,·,·
CN(C)CCCN(C(=O)c1ccc([N+](=O)[O-])s1)c1nc2cc3c(cc2s1)OCCO3,11,·,·,·,-31,1,·,·

# Assay outcomes deposited in PubChem by several laboratories.
